# Reference: ChEMBL document CHEMBL5606458, “ASAP - ZIKV NS2B-NS3 protease fluorescence single point” (2024)
# Out of some 2,700 compounds screened, about 160 (5.9%) showed an effect of 50% or more. The entries come from a sample that favours strong results as a whole.
# Target: Nonstructural protein 3 (Zika virus) (UniProt A0A024AXB9)
# Sequence (A0A024AXB9 as listed by the source): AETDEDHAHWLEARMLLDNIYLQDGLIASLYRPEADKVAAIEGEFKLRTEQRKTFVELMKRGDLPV
smiles,measurement,setting,value
O=C(Nc1cccc(N2CCNCC2)c1)c1cccc2ncccc12,inhibition,"PRVABC59, Concentration 49.5 uM, Number of replicates 2.0, Standard deviation 0.4660025311194914 %",12.8%
same,inhibition,"PRVABC59, Concentration 99.01 uM, Number of replicates 2.0, Standard deviation 1.8240670503820091 %",21.1%
same,inhibition,"PRVABC59, Concentration 198.0 uM, Number of replicates 2.0, Standard deviation 0.426059457023535 %",34.4%
CCn1ccnc(N2CC[C@@H](Cc3ccncc3)C2)c1=O,inhibition,"PRVABC59, Concentration 50.0 uM, Number of replicates 2.0, Standard deviation 17.324672814645545 %",18.6%
same,inhibition,"PRVABC59, Concentration 100.0 uM, Number of replicates 2.0, Standard deviation 1.6917913579666908 %",12.9%
same,inhibition,"PRVABC59, Concentration 200.0 uM, Number of replicates 2.0, Standard deviation 5.92774721773736 %",23.1%
CC(C)c1cc(CN2CCC3(CC2)C(=O)NCc2ccccc23)n[nH]1,inhibition,"PRVABC59, Concentration 49.5 uM, Number of replicates 2.0, Standard deviation 2.3847652893231714 %",1.4%
same,inhibition,"PRVABC59, Concentration 99.01 uM, Number of replicates 2.0, Standard deviation 4.553677158798315 %",2.83%
same,inhibition,"PRVABC59, Concentration 198.0 uM, Number of replicates 2.0, Standard deviation 2.2809894644583135 %",6.37%
O=S(=O)(c1c[nH]c2ccccc12)N1CCC(c2cnc3ccc[nH]c2-3)CC1,inhibition,"PRVABC59, Concentration 49.5 uM, Number of replicates 2.0, Standard deviation 0.9724228784365659 %",34%
same,inhibition,"PRVABC59, Concentration 99.01 uM, Number of replicates 2.0, Standard deviation 0.1115050511195736 %",36.4%
same,inhibition,"PRVABC59, Concentration 198.0 uM, Number of replicates 2.0, Standard deviation 2.3986425606638684 %",29%
CCn1ccnc(N2CC[C@H](c3ccc(OC)nc3)C2)c1=O,inhibition,"PRVABC59, Concentration 50.0 uM, Number of replicates 2.0, Standard deviation 2.450630192539874 %",10.5%
same,inhibition,"PRVABC59, Concentration 100.0 uM, Number of replicates 2.0, Standard deviation 0.40502109894604904 %",17.9%
same,inhibition,"PRVABC59, Concentration 200.0 uM, Number of replicates 2.0, Standard deviation 0.08715563662307181 %",30.5%
CCCN(C)C(=O)c1cc(Cl)ccc1NS(=O)(=O)c1ccc(Oc2ccccc2Cl)cc1,inhibition,"PRVABC59, Concentration 49.5 uM, Number of replicates 2.0, Standard deviation 1.6827651888895978 %",30.1%
same,inhibition,"PRVABC59, Concentration 99.01 uM, Number of replicates 2.0, Standard deviation 1.553741884480168 %",42.7%
same,inhibition,"PRVABC59, Concentration 198.0 uM, Number of replicates 2.0, Standard deviation 1.4828704414225533 %",51.4%
CN(CCS(N)(=O)=O)C(=O)c1cc(Cl)ccc1NS(=O)(=O)c1ccc(Oc2ccccc2Cl)cc1,inhibition,"PRVABC59, Concentration 49.5 uM, Number of replicates 2.0, Standard deviation 4.192376018410405 %",8.99%
same,inhibition,"PRVABC59, Concentration 99.01 uM, Number of replicates 2.0, Standard deviation 3.3291863073712813 %",17.3%
same,inhibition,"PRVABC59, Concentration 198.0 uM, Number of replicates 2.0, Standard deviation 0.7795966632269805 %",72.5%
CCCCCNC(=O)c1cc(Cl)ccc1NS(=O)(=O)c1ccc(Oc2ccccc2Cl)cc1,inhibition,"PRVABC59, Concentration 49.5 uM, Number of replicates 2.0, Standard deviation 0.82866638448688 %",30.5%
same,inhibition,"PRVABC59, Concentration 99.01 uM, Number of replicates 2.0, Standard deviation 0.1903473061675686 %",14.2%
